Cycloheximide cs – Cycloheximide Counterscreen for Small Molecule Inhibitors of Shiga Toxin | max response, % | hit rate 12% among 300,000 | cell reporter, cycloheximide protein synthesis inhibition counterscreen; in the data active = max response mostly above about 13%, no sharp cut-off; inactive = mostly below about 14%; also: read at 38.3 µM for the half of the compounds with a filed dose
Pf growth 96h – Primary qHTS for delayed death inhibitors of the malarial parasite plastid, 96 hour incubation; P. falciparum luciferase reporter growth, 96 h; hit rate 6.9% among 320,000; Potency, µM (titrated, usually from 28.7 µM), most hits filed as inhibitors
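Readout is luminescence from an integrated firefly luciferase in P. falciparum. Red cells, 2% hematocrit and 0.05% parasitemia final, were cultured with compound through two parasite generations (96 hours) at 37 C, 5% CO2.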
Pf growth 48h – Primary qHTS for delayed death inhibitors of the malarial parasite plastid, 48 hour incubation | Potency, µM (series often up to 28.7 µM), hits mostly inhibitors | P. falciparum luciferase growth in erythrocytes, 48 h | AID 504832, 2011 | hit rate 5.9% among 310,000
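Here the parasites carry a stable luciferase gene and grow inside erythrocytes in Albumax-based RPMI medium with compound for one erythrocytic cycle. Activity is scored as loss of luminescent signal.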
LASV entry inh – qHTS for Inhibitors of binding or entry into cells for Lassa Virus | hit rate 1.2% among 300,000 | Potency, µM (highest dose often 37.9 µM), most hits filed as inhibitors | Lassa virus pseudotype entry inhibition, cell reporter; calls by dose curve; tested in HEK293 cells; also: nearly all actives have a fitted effect of over 50% in size
Shiga toxin inh – A qHTS for Small Molecule Inhibitors of Shiga Toxin. inhibition, % at 38.7 µM. Vero cells, Shiga toxin protein synthesis inhibition reporter. hit rate 9.2% among 290,000; in the data active = inhibition mostly above about 28%, no sharp cut-off; inactive = mostly below about 43%
Marburg entry inh – qHTS for inhibitors of binding or entry into cells for Marburg Virus. Marburg virus pseudotyped entry inhibition, cell reporter. hit rate 1.8% among 300,000. Potency, µM (series often up to 37.8 µM), most hits filed as inhibitors; calls by dose curve; tested in HEK293 cells
Numbers stand for hits; . = inactive; ? = inconclusive; / = no result shown; [ ] = another dose, or the depositor's remark. Shown are actives, neighbours in structure and some others; about 19% of the full set was active somewhere. Unless noted, calls follow the shape of the dose curve; as a rule, active = well fitted inhibition curve with a large enough effect; inconclusive = small, poorly fitted or top-dose-only effect, or another doubt; inactive = no such curve, though single readings can be large or run the other way.

SMILES	Cycloheximide cs	Pf growth 96h	Pf growth 48h	LASV entry inh	Shiga toxin inh	Marburg entry inh
COc1cc(CNCc2cccs2)ccc1OCC(=O)NC(C)(C)C	.	.	.	.	.	9.2µM
O=c1cc(-c2ccc(O)cc2)oc2cc(O[C@@H]3O[C@H](CO)[C@@H](O)[C@H](O)[C@H]3O[C@@H]3OC[C@](O)(CO)[C@H]3O)cc(O)c12	.	?	10µM	.	.	.
CCOc1ccc(NC(=O)CN(C)S(=O)(=O)c2ccc(-c3ccc(=O)[nH]n3)s2)cc1	.	.	?	.	.	.
Cc1c(Cl)cccc1N1C(=O)[C@@H]2[C@H](ON(c3ccccc3)[C@H]2c2cccnc2)C1=O	/	/	/	/	/	.
Cc1cccc(COCCN2CCN(S(=O)(=O)c3ccccc3)CCC2=O)c1	.	14.7µM	.	/	.	/
CC1CCCC(NCC(O)COC(c2ccc(F)cc2)c2ccc(F)cc2)C1C (configuration not stated)	.	?	?	?	.	?
Cc1cccnc1CCNC(=O)c1ccc(OC2CCN(Cc3ccccn3)CC2)cc1	18.4	.	.	.	.	?
CC(C)c1ccc(-c2nnc(SCC(=O)NC3CC3)n2C)cc1	13	.	.	.	37	.
CCOc1ccc(NCc2nnc(SCC(=O)Nc3cc(C)on3)n2-c2ccccc2OC)cc1	.	.	?	.	.	?
COc1cccc(CC2(CO)CCCN(Cc3ccc(OC)c(C)c3OC)C2)c1 (configuration not stated)	.	?	?	/	/	/
Cc1ccc(/C=C/C(=O)c2nc3ccccc3[nH]2)cc1	44.5	?	.	.	67.6	?
c1ccc(-c2nc(NC3CC3)nc(-n3ccnc3)n2)cc1	.	.	13µM	.	.	.
CCOC(=O)c1c(C)[nH]c(C)c1S(=O)(=O)N1CCOCC1	.	6.57µM	.	/	.	/
CCOc1ccc(NC(=O)CC(=O)Nc2ccc(OCC)cc2)cc1	.	.	/	/	67	/
CCCC(=O)N1CCC(O)(c2cccc(F)c2)CC1	.	.	.	.	.	.
COc1ccc(COc2cc(-c3cccc(OC)c3)nc3ccc(NC(=O)c4ccccc4)cc23)cc1	.	12µM	12µM	?	.	.
CC(C)(C)NC(=S)NCCc1ccccc1	31	.	.	?	75	.
Nc1nnc(-c2ccccc2F)s1	20.8	.	.	?	86.0	?
CC(C)c1ccccc1NC(=S)NC1CCCCC1	.	4.7µM	?	.	.	.
COc1cc(/C=N/Nc2nc(=O)[nH]nc2C)cc([N+](=O)[O-])c1O	25.0	0.657µM	1.17µM	/	56.8	/
O=C(O)C1CCN(S(=O)(=O)c2ccc(N3CCC(O)CC3)c([N+](=O)[O-])c2)CC1	.	9.3µM	?	.	.	.
Cc1cc(S(=O)(=O)Nc2ccc(C(=O)NCC(c3ccccc3)N(C)C)cc2)ccc1F (configuration not stated)	.	10µM	.	.	.	.
OCc1cn(-c2ccccc2)nc1-c1ccco1	.	.	/	.	.	.
O=S1(=O)N=C(Nc2ccc(O)c(CN3CCCCC3)c2)c2ccccc21	.	?	1.5µM	.	.	.
O=Nc1c(O)n(Cc2ccc(Cl)cc2Cl)c2ccccc12	.	8.3µM	?	.	.	.
SMILES	Cycloheximide cs	Pf growth 96h	Pf growth 48h	LASV entry inh	Shiga toxin inh	Marburg entry inh
CCN(CC)S(=O)(=O)c1ccc(NC2=NS(=O)(=O)c3ccccc32)cc1	.	.	/	.	.	.
COc1cc(C(=O)Nc2ccc(C(=O)c3cccs3)cc2)cc(OC)c1OC	.	9.3µM	?	/	.	/
Cc1cc(NC(=O)COC(=O)c2n[nH]c3ccccc23)no1	20	.	.	.	.	.
CCOC(=O)C1(CC2CC2)CCN(C(=O)c2ocnc2C)CC1	44	.	.	/	76	/
O=C(Nc1ccccc1C(F)(F)F)c1cccnc1	.	.	.	.	.	.
O=C(N/N=C/C(Br)=C/c1ccccc1)c1n[nH]c2c1CCC2	42	/	.	?	145	.
COc1ccc(N(CC(=O)N2c3ccccc3CC2C)S(=O)(=O)c2c(C)nn(C)c2C)cc1 (configuration not stated)	.	.	/	/	.	.
c1cc2c3c(cccc3c1)NN=N2	/	/	/	?	/	.
CC(C)CC(=O)NC(NC(=S)Nc1sc2c(c1C#N)CCCC2)C(Cl)(Cl)Cl (configuration not stated)	.	?	.	.	.	?
COc1ccccc1CNN	.	.	?	/	.	.
Nc1c(C=C2C=CC(=O)C=C2)c(=O)nc2snc(SCc3ccccc3)n12	33	.	.	/	47	/
Cc1ccc(S(=O)(=O)N2CCN(C(=O)CSc3ccc(Cl)cc3)CC2)cc1	.	?	?	?	.	?
CCCN1CCN(CCCNC(=O)Cn2nc(C)n3c(cc4cc(F)ccc43)c2=O)CC1	.	.	.	/	.	.
O=C(CSc1nnc2ccccn12)Nc1ccccc1Cl	/	/	/	.	/	?
Cc1ccc(OCC(=O)Nc2ccc(N(C)C)cc2)cc1	.	.[5.75 µM]	.	.	.	.
COc1ccc(C(=O)[C@H]2[C@H]3C(=O)N(c4ccccc4)C(=O)[C@H]3C3C=CC=NN32)cc1 (some centres not stated)	.	.	17µM	.	.	.
COc1ccc(-c2cc(C3C4C=CCC(C)C4C(=O)N3Cc3ccccc3)ccc2F)cc1 (configuration not stated)	.	/	/	/	.	/
O=[N+]([O-])/C=C/c1ccc2c(c1)OCO2	/	/	/	3.3µM	/	?
O=C1c2ccsc2SCCN1Cc1cccc(F)c1	.	.	/	.	.	?
COc1ccc(C(=O)Nc2ccc3oc(-c4ccc(OC)cc4)nc3c2)cc1	/	/	/	?	/	.
CCCCOc1ccc2c(c1)C(=O)c1cc(O)ccc1-2	29	.	.	.	93	?
CC(C)(C)N(Cc1ccccc1)C(=O)CSc1nnc(CNc2ccc(F)cc2)o1	.	.	?	.	.	?
COc1ccc(C2c3c(-c4ccccc4O)n[nH]c3C(=O)N2CCc2ccc(OC)c(OC)c2)cc1 (configuration not stated)	.	.	7.4µM	5µM	.	?
Cc1c(Cl)c(-c2n[nH]c(=S)n2-c2ccc(F)cc2)nn1C	.	.	.	.	.	?
Cc1ccc(NC(=O)c2ccc(Cl)c(N3C(=O)C=CC3=O)c2)cc1	57	.	.	.	81	.
Cn1c(=O)n(C)c2cc(NC(=O)C(F)(F)F)ccc21	.	/	.	.	.	.
Cc1oc(-c2ccccc2F)nc1Cn1c(SCc2cccc(C(F)(F)F)c2)nc2ccncc21	/	/	/	.	/	?

Screening data: PubChem, National Center for Advancing Translational Sciences (NCATS)
